# In all, about 25,000 sequences were measured (“ln(normalized median fluorescence intensity)”: median about 9.3, highest 2% from about 10 on). The list comes from a sample in which the highest values are over-represented; it also holds similar and randomly drawn sequences.
# Test system: PF3D7_0420300 AP2 domain 1 (GST-tagged)
# Experiment: gcPBM binding intensity (ln(normalized median fluorescence intensity)); higher = stronger DNA binding
# How it was run: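 An Agilent 4 × 180k array carrying primer-extended double-stranded 36-bp intergenic genomic probes and negative controls received GST-tagged P. falciparum DNA-binding domains expressed in E. coli, about 25 μg on average, for 1 h. The binding buffer contained 1× PBS, 1% milk, 0.2 mg/ml BSA, 0.5% salmon testes DNA and 0.03% Triton X-100. Binding intensity is the top Masliner-normalised natural-log median intensity across replicate spots of either probe orientation, read after Alexa488 anti-GST antibody staining and a 488 nm scan.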
row,Sequence,gcPBM binding intensity (ln)
1,GTATCAAAAGAATACACACACACATACAGATATATA [CACACA_site5975],10.1
2,TTTTTTTTTTTTTTTTTTTTACCCCTTTTTCAAAAA [CACACA_negctrl_site1524],8.39
3,TTTATAAAAATATACACACATACAAATATGCATATA [CACACA_site712],9.44
4,TACTCCTCAATATTATGTACATATAATAGTTATAAA [XGTACX_site8551],9.23
5,TTGTTTTGCTAAAAATGTACTCTATATAAAAGCTTT [XGTACX_site4027],8.98
6,AACAACTATTACTGCACACATTCTTACACTATATAA [CACACA_site654],9.75
7,CATTAAACCGTGGGAGCACACACACCCACCCACCCA [CACACA_site8000],9.87
8,AGAAAGAAAGAATACACACACACATATATAAATATC [CACACA_site7716],10.2
9,AAAAATTTGGCATACACACACACACCCACACCCACA [CACACA_site587],10.2
10,AAGAAAATATAAAATGCACACTATAAATTGTATATA [CACACA_site7928],9.51
11,TATATACACAGACACACACACACATACACGCACATA [CACACA_site6909],10.3
12,CTAGCAAATACATACACACACACACGGATACCTATA [CACACA_site7609],10.2
13,ATAATTTGGAAACACACACACACACCCACATATATA [CACACA_site2286],10.3
14,TAATAAATAAATGACACACACACACCCAAAAAAAAA [CACACA_site2623],10.2
15,TATCATTTCATATCAAGTACAAACATTTTACATATA [XGTACX_site5307],9.12
16,AAATATATACTACCGATGCACTAAATATAAACACAT [GTGCAC_site9777],9.67
17,TATATCTCATAGTATACACACACACCCACCCACATA [CACACA_site8513],10.3
18,AGCACAGACGGACACACACACATATATATATATATA [CACACA_site4341],9.88
19,AAAATTCTTCGGGGGAGTACAAGGATATTCTACGTT [XGTACX_site3974],9.53
20,TATATATGTAGACGTTGTACTTTTTTGTAAGTTTAA [XGTACX_site5638],9.13
21,TTTTAAGAATAAAATTGTACACATACATGTGTTCGC [XGTACX_site438],9.09
22,TACATAAATTAATAGTCACACACGTATTTTTTATAT [CACACA_site8806],9.45
23,CATATACATAAACACACACACACATAAATAAATATA [CACACA_site4864],10.2
24,CACAGACACGGACACACACACATATATATATATATA [CACACA_site5248],9.86

row,Sequence,gcPBM binding intensity (ln)
1,AAGCATACATCAAGCACACACACACCCACAGAGACA [CACACA_site4362],9.89
2,TATTTTAATCGTAAGTGTACTCTTTTAAGTATATGT [XGTACX_site8591],9.2
3,AAAATAATAAATAAATGTACATATATATATATATAT [XGTACX_site3078],9.1
4,TTTTCAGAAAAGAGAAACTTTATTTTTCACAACCGA [TGCATGCA_negctrl_site389],8.85
5,AAAAAAAAAGTATTATGTACATAAAAATAAAAAAAT [XGTACX_site4166],9.42
6,AAAATTAAAAATAACACACACATATTTATATTTATA [CACACA_site7329],9.75
7,GTAATAAGAATTATAGTGCAATGTAATACATTTATA,9.23
8,AGATAAAATATATACACACACATAAATACGTACAAA [CACACA_site1086],10.1
9,TATACATATACATATACACACACACCCATAAATAAA [CACACA_site8372],9.99
10,CCTTTATTAAATAAATGTACATATTTTTGTGTTCTT [XGTACX_site2052],9.4
11,TGGGAGCACAGACACACACACACACCCATATATATA [CACACA_site335],10.1
12,AACATACATAGACACACACACACACGCACACGCACA [CACACA_site6373],10.3
13,AACATATACACGAACACACACACATATATATATATA [CACACA_site502],10.1
14,TTTTTAAAAAAAAATAGAGAGTCAAAGTATGTGGCG [CACACA_negctrl_site194],9.32
15,TTTTTTTTCTATGTGGTGCACATTATTTTTTTTTTT,9.41
16,TGAATTCGTCAAAAGCGTACATATAATATCTTCTTG [XGTACX_site8842],9.19
17,TATAAATATATATATACACACACATACACAAAAAAA [CACACA_site9191],10.2
18,CTTAAATTTTTAAATACACACATACACCCATACACA [CACACA_site4461],9.64
19,CTTACCAAAAGACACACACACACAAGATATATAAAT [CACACA_site6964],10.2
20,TATAAACACCCATATAAACACACATACATACATACA [CACACA_site8791],9.58
21,TATATATATACCAACACACATACATATATATATATA [CACACA_site1795],9.46
22,AATATATATATACATACATGCATACATATATATATA [TGCATGCA_site784],9.24
23,TATTTTATTATACCAAGTACAAAATTTAAATATGAA [XGTACX_site5478],8.99
24,ATGTACCTATTTCATACACACACACCCACAAACAAA [CACACA_site8232],10

row,Sequence,gcPBM binding intensity (ln)
1,TATACACCCAGACACACACACACACCCAAAAAAAAA [CACACA_site497],10
2,ATATTATAGATATACACACACACATGCATGCACATA [CACACA_site6203],10.1
3,AAAAGGTATGTTATACATAGATATGCACATATATGT [TGCATGCA_negctrl_site96],9.29
4,TATATATATATATATACACACATATATACCTATATA [CACACA_site6085],9.31
5,TCTTTTAAATAACAACATAAATAAATAAATAAATAA [GTGCAC_negctrl_site319],9.01
6,GAAATAGAGAGACACACACACATATATTTATGTATT [CACACA_site7794],9.93
7,TAAAGGCAAACAAACACACACACATATATACCTATA [CACACA_site7078],9.91
8,GAGAAATGGGGACACACACACATATTATAGATATAT [CACACA_site6829],10.1
9,AATAAAAAGAAACACACACACACACCCATATATATA [CACACA_site3589],10.2
10,ACAAAATGTAAATAAACACACATATATATATATATA [CACACA_site1281],9.3
11,AAAAAAAAAAAAAGTACACACTTTTGCGTACAAGTA [CACACA_site5672],9.32
12,AAAAGAATTACTTTCACACATATATATCTGTAAATA [CACACA_site5798],9.15
13,TATATATTGCCCTTCACACACACACCCATATATATA [CACACA_site2493],10.2
14,AAAAATAAATAAGACACACACAAAAAAAAAAAAAAA [CACACA_site1432],9.54
15,GATATATATTAATATACACACACACCGATATATATA [CACACA_site8462],10
16,GTTTGGTGGTGTTTTGGTACGTACGGGGGGGTATGT [XGTACX_site1983],10.9
17,ATTTGGCATAGACACACACACACACGCACGCACATA [CACACA_site6424],10.4
18,TACACCCACCAACACACACACACACCCAAAAAAAAA [CACACA_site498],10.1
19,CATATACACGAACACACACACACACGCACAAAAAAA [CACACA_site6376],10.2
20,AATACACCCAGACACACACACAAAAAAAAAAAAAAA [CACACA_site513],9.51
21,TTTATTTATTAATACACACACACACGCCCACAAAAT [CACACA_site6253],10.2
22,ATATTATTGTAGAAATGTACATATATATATATATAT [XGTACX_site1882],9.31
23,ACCATATAAATAAACACACACACACCGATATATATA [CACACA_site5310],10.1
24,AAATATTTTATACTTGCACACAAAATATATTAAAAT [CACACA_site8606],9.32

row,Sequence,gcPBM binding intensity (ln)
1,CATTTTAAAACAGACACACACCAAAAAAAAAAAAAA [CACACA_site6259],9.4
2,GGTGGTGGTGGGTGGGTGCTTCTATTATTATATTAT [GTGCAC_site9391],10.7
3,ATACTAAAGAAACACACACACATATATATATAGAAT [CACACA_site100],10.3
4,GTTCATAAATTAAACACACACACACCCCTGGATACC [CACACA_site3331],10.2
5,AGATATCTTGTGAAATAAAAAAAATAATTGCTTATA [CACACA_negctrl_site798],8.94
6,CACACGCACAGACACACACACACATATAAATATGTA [CACACA_site6300],10.1
7,TATAACAAATAAAAATGTACATATATATAATATATA [XGTACX_site6173],9.38
8,ATATATGTAATAAATAGTACACACACACATATATAT [XGTACX_site2817],10.3
9,TCATAAATTAAACACACACACACATCTGGATACCCC [CACACA_site9096],10.3
10,ATTATTACACAACGTTGTACATTTCAATATTTTTAT [XGTACX_site5096],9.52
11,TATATATTTCATAATACACACGAAAAAAAAAAAAAA [CACACA_site8972],9.31
12,TATTAAACTAAATGTAGTACATACACAAAAGAAACC [XGTACX_site606],9.75
13,TATATATACAGACACATACACACAAATAAAAAAACA [CACACA_site3413],10.1
14,ACAAATAAATAAAAAACACACACAAATAAATAAATA [CACACA_site8708],10.1
15,AAAAAAAGTTATATTACACACTTTATTCGTTAACTT [CACACA_site3013],9.47
16,ATTATAATTACTCTAGTGCATTATAAATATGAATAA,8.93
17,ACATCAAGCAGACACACACACACACCCACCCACCGA [CACACA_site371],10.2
18,AATAAAATAAAATACACACATACATACATACAAATG [CACACA_site2438],10.2
19,TGCAAGGAACAACACACACACACATAAATGTATATA [CACACA_site8149],10.2
20,TAAATAAATTTATACACACACACACCCATATATATA [CACACA_site849],10.2
21,GTTAATCACCATGTGGTGCATATAAGGGCATATTAT [GTGCAC_site9748],9.22
22,ATGATCATAAAACACACACACAAAAAAAAAAAAAAA [CACACA_site1805],9.51
23,TTGATTTATATTTAATGTACATTTTTACAGAAAATT [XGTACX_site2747],8.93
24,ACCATATAAATAAACACACACACACCCATATATATA [CACACA_site2321],10.2

# — the supplement of paper PMC11417369
